High-throughput results: PubChem, National Center for Advancing Translational Sciences (NCATS)
HT1080 IDH1KD tx = HT-1080 IDH1 knockdown cell toxicity (counter line); HT-1080 IDH1 knockdown viability, ATP luminescence, 48 h; Potency, µM (top dose mostly 46.1 µM), for inactives: at the highest dose activity, negative = toxicity, actives largely listed as cytotoxic; 360,000 tested, 2% active; AID 686971;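 note: potency is the fitted concentration of half-maximal effect; 0% = DMSO wells and -100% = cell-free medium wells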
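Cytotoxicity counter-line: IDH1KD HT-1080, 48 h, CellTiter-Glo. Curves classed by r2, magnitude and activity.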
DT40 TDP1 no CPT = qHTS for Inhibitors of human tyrosyl-DNA phosphodiesterase 1 (TDP1): qHTS in cells in absence of CPT; Potency, µM (highest dose often 46.2 µM), without a hit: top-dose activity change, negative = growth inhibition, most hits filed as inhibitors; 420,000 tested, 15% active; AID 686978, 2013; DT40 Tdp1-/- hTDP1 cells, no CPT, ATP luminescence, 48 h; note: potency is the fitted concentration of half-maximal effect; nearly all actives have a fitted effect of over 55% in size
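Chicken DT40 Tdp1-/- cells complemented with human TDP1, screened without camptothecin (DMSO vehicle only), 400 cells/well. Compounds pin-transferred, cells incubated at 37 °C for at least 48 hr. Growth read as ATP-dependent luminescence (CellTiter-Glo, 30 min at RT).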
IL1B secr inh = inhibitors of inflammasome signaling (IL-1 beta secretion) | activity change, % at 57.5 µM | 360,000 tested, 4.7% active | AID 743279 | THP-1 LPS/ATP IL-1B secretion, AlphaLISA, 16 h; active compounds read low; in the data active = activity change below about -50%; inconclusive = mostly about -30% to -49%
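THP-1 cells pretreated 1 hr with compounds (up to 57.5 uM final), then stimulated with LPS (250 ng/mL final) plus ATP (1.25 mM final); secreted IL-1B measured by AlphaLISA after 16 hr, decreased signal indicating inhibition.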
DT40 TDP1 CPT = DT40-hTDP1 cell growth loss with CPT; chicken DT40 Tdp1-/-;hTDP1 cells + 20 nM CPT, ATP luminescence, 48 h; 420,000 tested, 12% active; AID 686979; Potency, µM (titrated, usually from 46.2 µM), without a hit: at the top dose activity change, negative = growth inhibition, actives largely listed as inhibitors; note: potency is the fitted concentration of half-maximal effect; nearly all actives have a fitted effect of over 55% in size
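Cell growth measured by CellTiter-Glo luminescence after a minimum 48 h, 37 C compound exposure with 20 nM CPT in Tdp1-knockout DT40 cells stably expressing hTDP1, seeded 400/well; qHTS titration format.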
HT1080-NT tox = kills 2HG-producing HT-1080-NT fibrosarcoma cells. HT-1080-NT fibrosarcoma viability, CellTiter-Glo ATP luminescence, 48 h. Potency, µM (highest dose often 46.1 µM), inactives show top-dose activity, negative = less viability, hits mostly cytotoxic. 360,000 tested, 1.6% active. AID 686970;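 note: NT is the 2HG producing partner of a matched IDH1 knockdown line; potency is the fitted concentration of half-maximal effect; 0% = DMSO-treated cells and -100% = media-only wells without cells; nearly all actives have a fitted effect of over 55% in size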
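Viability by CellTiter-Glo luminescence after 48 h compound exposure at 37C of HT-1080-NT cells (750/well, RPMI, 5% FBS). % activity scaled between DMSO wells and medium-only wells, then curve-fitted and categorized by curve class.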
The depositor's hits bear a star; u = inconclusive; x = no result shown; ! = a repeat was not active; [ ] = remark or other dose. Shown are actives, neighbours in structure and some others; about 19% of the full set was active somewhere. Unless noted, calls come from the whole dose curve; as a rule, active = well fitted curve in the direction sought with a large enough effect; inconclusive = small, poorly fitted or top-dose-only effect, or another doubt; inactive = no such curve, though single readings can be large; an effect the other way counts as inactive or inconclusive. Unless noted, % is set by controls: 0 for no effect and ±100 for the full control effect.

SMILES	HT1080 IDH1KD tx	DT40 TDP1 no CPT	IL1B secr inh	DT40 TDP1 CPT	HT1080-NT tox
Cc1cccc(Nc2c3c(nc4nncn24)CCC3)c1	x	-23%	x	-24%	x
CCC(=O)N1CCc2cc(Br)cc(S(=O)(=O)N3CCN(c4cccc(Cl)c4)CC3)c21	x	-14%	x	2%	x
FC(F)Sc1ccc(-n2c(-c3ccc(Cl)cc3)c[n+]3c2CCC3)cc1	u	15µM*	u	12µM*	u
CC1=CC(C)(C)Nc2ccc(OC(=O)CN3C(=O)c4cccc5cccc(c45)C3=O)cc21	-15%	2.6µM*	-107*	2.9µM*	0%
COc1ccc2nc(N=Nc3ccc(N(C)C)cc3)sc2c1	-7%	u	-10	16µM*	1%
CN(c1nnc(NC(=O)Nc2ccc(Br)cc2)s1)C1CCCCC1	x	15µM*	x	u	x
COc1ccc(NC(=O)c2sc(=O)n(Cc3ccc4ccccc4c3)c2C)cc1OC	u	u	-1	u	-20%
COc1ccc(S(=O)(=O)N2CCN(CCCOc3ccc(F)cc3)CC2)cc1OC	-23%	21µM*	-14	u	0%
OC(CNCc1ccc(F)cc1)(c1ccccc1)c1ccc(F)cc1 (centres undefined)	-15%	u	u	u	-6%
OCCOCCN1CCN(C2=Nc3ccccc3Sc3ccccc32)CC1	-18%	19µM*!	-15	24µM*!	-6%
C=C(C)Cn1c(N2CCN(c3ccc(OC)cc3)CC2)nc2c1c(=O)n(C)c(=O)n2C	-17%	13µM*	-11	16µM*	-16%
CC1=C/C(=N\NC(=S)Nc2cccnc2)CC(C)(C)C1	-12%	2.1µM*	50	1.3µM*	-19%
COc1ccc(-c2nc3ccc(Cl)cn3c2Cc2ccccc2)cc1OC	8%	u	-27	-21%	-1%
O=C(CN1CCN(S(=O)(=O)N2CCOCC2)CC1)Nc1ccc(Cl)c(Cl)c1	-11%	16µM*	-10	u	-28%
COc1ccc(-c2ccc3c(c2)S(=O)(=O)c2cccc(C(=O)N4CCN(c5c(Cl)cncc5Cl)CC4)c2C3=O)cc1OC	-1%	5.2µM*	-11	5.8µM*	-10%
CC[n+]1c(/C=C(\C)Nc2ccccc2)sc2ccccc21	-16%	18µM*	-80*	10µM*	-13%
Cc1c(CCOC(=O)c2cc([N+](=O)[O-])cc([N+](=O)[O-])c2)sc[n+]1CC(=O)c1ccc(Br)cc1	-21%	u	-97*	u	-1%
Cc1cccc(C(=O)NC(=O)Nc2ccc(-n3nc(C(F)(F)F)cc3C(F)(F)F)cc2)c1	x	-26%	x	-10%	x
CCOC(=O)c1sc(NC(=O)CSc2n[nH]c(-c3ccccc3)n2)c(C#N)c1C	u	u	-16	12µM*	u
CCN(CC(=O)Nc1ccc2c(c1)OCCO2)S(=O)(=O)c1ccc(F)cc1	13%	-13%	-12	-1%	3%
COc1ccc(C(=O)NCc2nnc(SCC(=O)Nc3ccccc3)n2-c2ccccc2)cc1	x	-23%	x	u	x
COc1ccc2nc(N(Cc3cccnc3)C(=O)Cc3ccccc3)sc2c1	x	-7%	x	-13%	x
COc1ccc(OC)c(NC(=O)c2cccc(S(=O)(=O)N(Cc3ccccc3)c3ccccc3OC)c2)c1	13%	u	7	6.5µM*	7%
O=C(Nc1ccc2c(c1)N(C1CCCC1)C(=O)c1ccccc1S2)c1ccccc1	x	12µM*	x	u	x
Cc1cccc(N(CC(=O)NCCSCc2cccc(Cl)c2)S(=O)(=O)c2ccccc2)c1C	x	21µM*	x	u	x
SMILES	HT1080 IDH1KD tx	DT40 TDP1 no CPT	IL1B secr inh	DT40 TDP1 CPT	HT1080-NT tox
Cc1nn(-c2ccc(N3CCCCC3)nn2)c(C)c1CCC(=O)Nc1cccc(F)c1	-1%	21µM*	-25	u	-12%
CCN(CC)C(=O)c1ccc2c3c(cccc13)C(=O)N(CCc1ccc(OC)c(OC)c1)C2=O	11%	8.2µM*	-73*	8.2µM*	0%
CC1CCC(C(C)C)C(OC(=O)CSc2nnc(N)s2)C1 (centres undefined)	1%	-29%	14	u	-1%
CC[C@H](C)NC(=O)CCCc1nnc2n(CCC(C)C)c(=O)c3sccc3n12	x	u	x	-26%	x
Nn1c(SCC(=O)NC2CCCC2)nnc1C(F)(F)F	-1%	-11%	8	-9%	1%
COc1cccc(CNCc2cc(OC)cc(OC)c2)c1	-6%	-30%	u	u	5%
COc1ccc(CCN2C(=O)C3C4C=CC(C3C2=O)C2C(=O)N(CCc3ccc(OC)c(OC)c3)C(=O)C42)cc1OC (centres undefined)	-16%	u	-4	10µM*	-18%
CCOC(=O)Cn1c(CN2CCN(C(c3ccccc3)c3ccccc3)CC2)nc2c1c(=O)n(C)c(=O)n2C	-13%	23µM*	32	u	0%
O=C(O)CCCCCNC(=O)OCC1c2ccccc2-c2ccccc21	3%	12µM*	-4	4.1µM*	1%
O=C(NC1CCCC1)c1nc(-c2ccco2)oc1-c1ccccc1	-9%	u	-4	u	0%
O=[S+]([O-])([O-])c1ccc2c(c1)cc([S+](=O)([O-])[O-])c1nn(-c3ccc(/C=C/c4ccc(-n5nc6c([S+](=O)([O-])[O-])cc7cc([S+](=O)([O-])[O-])ccc7c6n5)cc4[S+](=O)([O-])[O-])c([S+](=O)([O-])[O-])c3)nc12	x	0%	x	9%	x
CCn1c(C)c(C)c2cc(C(=O)N3CCCC3)ccc21	-3%	15%	0	-10%	-1%
CCCCNC(=O)c1cc2cc(CC)ccc2[nH]1	-1%	-16%	0	0%	5%
CC(C)(C)C(=O)COC(=O)c1c2c(nc3ccccc13)CCC2	-17%	-25%	45	-3%	-12%
Cc1ccc2oc(=O)c(/C=C(\O)c3ccco3)nc2c1	-25%	-24%	x	3%	-6%
COc1cc(CC(=O)Nc2nc(C)cs2)cc(OC)c1OC	-1%	21µM*	-4	12µM*	2%
Fc1cccc(/C=N/NC(=S)Nc2ccccc2Cl)c1	u	2.6µM*	-20	6.5µM*	u
